# Assay results reported in the supplement of paper PMC13380429.
# Unmarked numbers belong to inactive results.
# Test system: Vero E6 infected with SARS-CoV-2
# Test: inhibition of SARS-CoV-2 cytopathic effect; higher = more antiviral protection, active = above 15
# Conditions: 48 h
SMILES,inhibition of SARS-CoV-2 cytopathic effect (1 nM) [%],inhibition of SARS-CoV-2 cytopathic effect (8.33 nM) [%],inhibition of SARS-CoV-2 cytopathic effect (100 nM) [%],inhibition of SARS-CoV-2 cytopathic effect (833.33 nM),inhibition of SARS-CoV-2 cytopathic effect (10000 nM)
COc1cc2ncnc(Oc3cccc(NC(=O)Nc4cc(C(C)(C)C(F)(F)F)on4)c3)c2cc1OC,-0.44,0.69,2.72,-0.98%,-6.45%
O=C(Nc1cnn2ccc(N3CCC[C@@H]3c3cc(F)ccc3F)nc12)N1CC[C@H](O)C1 [larotrectinib],1.44,4.14,3.48,-0.49%,2.41%
O=c1n(CCCN2CCN(c3cccc(Cl)c3)CC2)nc2ccccn12 [trazodone],0.53,4.07,0.98,-1.12%,-0.82%
COc1ccc(N(C(=O)Oc2c(C)cccc2C)c2ccnc(Nc3ccc(N4CCN(C)CC4)cc3)n2)c(OC)c1,0.25,1.54,0.43,0.02%,-1.27%
O=C(Nc1ccc([N+](=O)[O-])cc1Cl)c1cc(Cl)ccc1O [niclosamide],-0.87,-2.63,0.39,11.4%,4.29%
CC(C)(C)c1ccc(S(=O)(=O)/C=C/C#N)cc1,2.15,0.27,0.24,5.32%,-2.36%
NCCc1c[nH]c2ccc(C(N)=O)cc12 [5-carboxamidotryptamine],2.2,0.54,3.52,15.1% (active),1.89%
O=c1c(O[C@@H]2O[C@H](CO)[C@H](O)[C@H](O)[C@H]2O)c(-c2ccc(O)c(O)c2)oc2cc(O)cc(O)c12 [hyperin],0.95,2.27,-0.59,-1.62%,0.59%
NCC(=O)O,1.39,-0.35,1.12,-1.32%,0.49%
CN1CCC(=C2c3ccccc3CCn3c(C=O)cnc32)CC1 [alcaftadine],-1.5,0.26,-2.72,0.36%,-2.28%
COc1c(C)cnc(Cn2cc(C#CCC(C)(C)O)c3c(Cl)nc(N)nc32)c1C,2.11,1.52,-1.98,0.61%,-7.6%
Cc1cc(Oc2ccc3nc(COc4ccc(CC5SC(=O)NC5=O)cc4)n(C)c3c2)cc(C)c1N (stereo not given) [efatutazone],-0.56,2.28,0.7,0.08%,-0.83%
C=CC(=O)c1ccc2ccccc2c1 [JAK3-inhibitor-V],-1.46,-1.7,-2.73,-2.88%,1.9%
CC(C)Oc1cccc(-n2c(CCc3c[nH]c4ccc(Br)cc34)nc3ccccc3c2=O)c1,-1.06,2.18,2.14,0.14%,0.06%
CCN1CCC[C@H]1CNC(=O)c1c(O)c(Cl)cc(Cl)c1OC [raclopride],-5.41,-4.22,-1.29,-2.68%,-0.07%
CC(=O)Nc1cccc(O)c1 [metacetamol],1.03,5.41,3.07,4.81%,4.76%
COc1cccc(C2(O)CCCCC2CN(C)C)c1 (stereo not given),3.29,6.35,2.41,-2.01%,-5.31%
O=S(=O)(c1cccc2cnccc12)N1CCCNCC1 [fasudil],-2.19,-3.05,-2.08,-2.42%,-5.91%
CCN(CC)CCCCN1c2ccccc2Oc2ccc(Cl)cc21,0.59,-2.15,-2.29,-3.45%,40.9% (active)
